N370S GC mod: inhibits or activates N370S mutant glucocerebrosidase | P04062 | N370S GC spleen homogenate, 4MU-glucoside fluorescence | Potency, µM (series often up to 59.4 µM), without a hit: top-dose activity change, negative = inhibition, hits mostly inhibitors | actives 0.092% (n = 330,000) | AID 2101;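 further: potency means the concentration at half of the fitted maximal effect; 0% = full enzyme activity and -100% = no enzyme basal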
Chronic BCR inh: chronic active BCR signaling inhibition; Potency, µM (top dose mostly 46.1 µM), inactives show at the top dose activity change, negative = inhibition, hits mostly inhibitors; ABC-DLBCL IkBa-CBG/CBR reporter, luminescence ratio, 4 h; actives 0.05% (n = 340,000); AID 493014; active means well fitted inhibition curve with a large enough effect in the signal ratio, with a control signal flat, not every such curve was filed as active; inconclusive means small, poorly fitted or top-dose-only effect, or effect the other way, or a change in a side signal; the % refers to the signal ratio;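 further: potency means the concentration at half of the fitted maximal effect; plate controls were basal doxycycline-induced cells for no effect and cells given 10 µM MG132 for full effect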
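TMD8 ABC-DLBCL cells carrying doxycycline-inducible green luciferase fused to IkappaBalpha plus unfused red luciferase were exposed to compounds (up to 46 uM) for 4 hrs at 37C. Activity came from the overlap-corrected green/red luminescence ratio.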
BRCA1 expr act: BRCA1 expression activation; MCF7-BRCA1-FFLuc reporter, luminescence, 48 h; response scale: scaled: vehicle 0%, 10 µM genistein 100%; Potency, µM (highest dose often 46.1 µM), for the others: top-dose activation, hits mostly activators; actives 1.1% (n = 380,000); AID 624202; further: potency means the concentration at half of the fitted maximal effect; nearly all actives have a fitted effect of over 80% in size
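Activators of BRCA1 expression were detected as increased firefly luciferase luminescence in engineered MCF7 cells after 48 h compound incubation. Signals were scaled to genistein 10 microM as full activation.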
Integrin act MD: activates integrin-mediated alleviation for muscular dystrophy. alpha7betagal myoblasts, beta-gal FDG fluorescence, 48 h. Potency, µM (doses to about 38.3 µM), for the others: at the highest dose activation, actives largely listed as activators. actives 0.064% (n = 350,000);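 further: potency means the concentration at half of the fitted maximal effect; 100% = response of the positive control SU9516; nearly all actives have a fitted effect of over 60% in size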
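Alpha7betagal+/- myoblasts (passage 13) were plated 16-24 hr, then exposed to compounds (1:260 dilution of DMSO stock) for 48 hours at 37C. After MPER lysis, β-galactosidase reporter activity was read as FDG fluorescence (ex 480/em 540) after 30 minutes.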
IL2 activator: IL-2 activation. IL-2 activation reporter assay, cell-based qHTS; stimulated with anti-CD3/CD4/CD28 beads; in transgenic mouse T cells. activation, % (series mostly up to about 46 µM). actives 0.065% (n = 360,000); in the data active means activation above about 50%; inconclusive means mostly about 30% to 49%; further: 0% is about no effect
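Unstimulated transgenic mouse T cells; 60-min compound exposure; bead-based TCR/CD4/CD28 stimulation; 18 h culture, 37 degrees C; dual fluorescence (EGFP, DsRed) plate cytometry.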
Nrf2 ARE act: activates Nrf2 signaling | AREc32 ARE-luciferase reporter (MCF7-derived line), luminescence, 24 h | Potency, µM (titrated, usually from 46.1 µM), for the others: top-dose activation, hits mostly activators | actives 0.31% (n = 410,000); further: potency means the concentration at half of the fitted maximal effect; % of control where 0% means no effect; nearly all actives have a fitted effect of over 65% in size
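For detection, Steady-Glo was added and plates sat 30 min at RT; before that, AREc32_Fluc cells grown overnight in OPTI-MEM/5% FBS had been treated with 23 nL compound for 24 hr at 37 deg C.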
An asterisk follows results filed as active; [ ] = dose if it differs, or a comment. Sampled rows, rich in hits. Any-hit rate of the full collection: about 1.4%. Unless noted, the call rests on the fitted dose curve; in most records, active means well fitted curve in the direction sought with a large enough effect; inconclusive means small, poorly fitted or top-dose-only effect, or another doubt; inactive means no such curve, though single readings can be large; an effect the other way counts as inactive or inconclusive.

For Cc1cccc(OCc2nc(C#N)c(N3CCCC3)o2)c1 the results were N370S GC mod 13%, Chronic BCR inh 8%, BRCA1 expr act -9%, Integrin act MD 3.5µM*, IL2 activator -5 and Nrf2 ARE act -1%.
Screening Cc1ccc(NCCC(=O)c2cccs2)cc1Cl returned N370S GC mod 5%, Chronic BCR inh 1%, BRCA1 expr act -3%, Integrin act MD -30%, IL2 activator -2 and Nrf2 ARE act inconclusive.
CNC(=S)N/N=C(\C)c1ccc(N2CCOCC2)cc1 was read as N370S GC mod -2%, Chronic BCR inh inconclusive, BRCA1 expr act 8.9µM*, Integrin act MD -51%, IL2 activator 0 and Nrf2 ARE act 5%.
`CC(=O)c1ccc(NC(=O)N2CCc3ccccc3C2)cc1` gave N370S GC mod -3%, Chronic BCR inh 8%, BRCA1 expr act 11µM*, Integrin act MD 26%, IL2 activator -3 and Nrf2 ARE act 7%.
`CC(C)(C)C(=O)OCCNc1nc(-c2ccccc2)nc2ccccc12` gave N370S GC mod 0.89µM*, Chronic BCR inh inconclusive, BRCA1 expr act -27%, Integrin act MD -21%, IL2 activator 0 and Nrf2 ARE act 8%.
`Cc1ccc(S(=O)(=O)CCC(=O)OCC(=O)Nc2cccc(S(=O)(=O)N3CCCCC3)c2)cc1` gave BRCA1 expr act -5%, Integrin act MD 5%, IL2 activator 0 and Nrf2 ARE act -2%.
`CCOC(=O)c1nnn2c1nc(N1CCOCC1)c1ccccc12` gave N370S GC mod -2%, Chronic BCR inh 0%, BRCA1 expr act -22%, Integrin act MD 31%, IL2 activator -1 and Nrf2 ARE act 0%.
Screening N=c1c2c(-c3ccccc3)c(-c3ccccc3)n(Cc3ccco3)c2ncn1Cc1ccccc1 returned N370S GC mod -14%, Chronic BCR inh inconclusive, BRCA1 expr act -26%, Integrin act MD 23%, IL2 activator 0 and Nrf2 ARE act 0%.
Screening S=C(NCc1cccc(Cl)c1)NCc1ccco1 returned N370S GC mod -5%, Chronic BCR inh 4%, BRCA1 expr act 9%, Integrin act MD 20%, IL2 activator -4 and Nrf2 ARE act 2%.
O=C(Nc1nc(-c2ccc(Cl)cc2Cl)cs1)C1CCCO1 (centres undefined) was read as N370S GC mod -14%, Chronic BCR inh 1%, BRCA1 expr act 1%, Integrin act MD -22%, IL2 activator -1 and Nrf2 ARE act 2%.
Screening O=[N+]([O-])c1ccc(/C=N/Nc2ccccn2)cc1 returned N370S GC mod -6%, Chronic BCR inh inconclusive, BRCA1 expr act 1.4µM*, Integrin act MD -31%, IL2 activator -2 and Nrf2 ARE act 23%.
CCN(CC)S(=O)(=O)c1ccc2nc(NC(=O)c3ccco3)sc2c1 was read as N370S GC mod -5%, Chronic BCR inh inconclusive, BRCA1 expr act 11µM*, Integrin act MD 5%, IL2 activator -1 and Nrf2 ARE act 1%.
COc1cc(C(F)(F)F)ccc1C(=O)NCCc1ccco1 was read as N370S GC mod 3%, Chronic BCR inh inconclusive, BRCA1 expr act 6.3µM*, Integrin act MD 0%, IL2 activator 1 and Nrf2 ARE act 3%.
`Cc1csc(NC(=O)c2ccccc2)n1` gave N370S GC mod -8%, Chronic BCR inh inconclusive, BRCA1 expr act 3.2µM*, Integrin act MD -9%, IL2 activator -2 and Nrf2 ARE act 6%.
For c1ccc(CNc2nc(-c3cccs3)nc3ccccc23)nc1 the results were N370S GC mod -29%, Chronic BCR inh 11%, BRCA1 expr act -45%, Integrin act MD 17%, IL2 activator 0 and Nrf2 ARE act 0%.
For CN(C)C(=S)Nc1nc2ccccc2s1 the results were N370S GC mod -23%, Chronic BCR inh inconclusive, BRCA1 expr act 3.5µM*, Integrin act MD 12%, IL2 activator -2 and Nrf2 ARE act -1%.
Screening Fc1ccc(/C=N/NC2=Nc3cccc4cccc2c34)cc1 returned N370S GC mod 2%, Chronic BCR inh inconclusive, BRCA1 expr act -27%, Integrin act MD 18%, IL2 activator 119* and Nrf2 ARE act 20%.
For Cc1ccc(SCc2nc(-c3ccccn3)no2)cc1 the results were N370S GC mod 4%, Chronic BCR inh inconclusive, BRCA1 expr act 5µM*, Integrin act MD -4%, IL2 activator -2 and Nrf2 ARE act 0%.
`Cn1c(SCc2cccc([N+](=O)[O-])c2)nc2c(c1=O)SCC2` gave N370S GC mod 6%, Chronic BCR inh inconclusive, BRCA1 expr act -36%, Integrin act MD -17%, IL2 activator -3 and Nrf2 ARE act 4%.
Screening Nc1c(-c2ccc3c(c2)OCCO3)oc2ccccc2c1=O returned N370S GC mod 0%, Chronic BCR inh -5%, BRCA1 expr act 2.5µM*, Integrin act MD inconclusive, IL2 activator -4 and Nrf2 ARE act 8%.
Screening COc1ccc(C2SCC(=O)N2c2nc3ccccc3s2)cc1 (centres undefined) returned N370S GC mod 11%, Chronic BCR inh 7%, BRCA1 expr act inconclusive, Integrin act MD -16%, IL2 activator 0 and Nrf2 ARE act 5%.
`COc1ccc(/C(C)=N/Nc2nccnc2Cl)cc1` gave Chronic BCR inh inconclusive, BRCA1 expr act 4%, Integrin act MD -24%, IL2 activator 0 and Nrf2 ARE act 14%.
Screening Cn1cc(Cl)c(C(=O)Nc2nc3ccc([N+](=O)[O-])cc3s2)n1 returned N370S GC mod 0%, Chronic BCR inh inconclusive, BRCA1 expr act 49%, Integrin act MD 16%, IL2 activator -4 and Nrf2 ARE act 2%.
Screening COc1cc(/C=N/NC(=O)c2ccccc2)ccc1O returned N370S GC mod -13%, Chronic BCR inh inconclusive, BRCA1 expr act 1%, Integrin act MD 19%, IL2 activator 0 and Nrf2 ARE act 27%.
`O=C(Cn1c(=O)n2nc(-c3cccc(F)c3)nc2c2ccccc21)NCc1ccc(Cl)cc1` gave Chronic BCR inh 16% and Nrf2 ARE act 11%.
CCOC(=O)c1sc(=NC(=O)CCSc2ccccc2)n(C)c1C was read as N370S GC mod 7%, Chronic BCR inh inconclusive, BRCA1 expr act 10µM*, Integrin act MD 1%, IL2 activator -1 and Nrf2 ARE act 3%.
Screening CN(C(=O)c1cc2c(cc1Br)OCO2)c1cccc2ccccc12 returned BRCA1 expr act 6%, Integrin act MD 4%, IL2 activator -3 and Nrf2 ARE act 0%.
For Nc1cc(C2CCCC2)nn1-c1ccccc1 the results were N370S GC mod 23%, Chronic BCR inh inconclusive, BRCA1 expr act 10µM*, Integrin act MD -28%, IL2 activator 0 and Nrf2 ARE act 6%.
`Cc1csc(NC(=S)NC(=O)c2ccccc2)n1` gave N370S GC mod 3%, Chronic BCR inh inconclusive, BRCA1 expr act 31%, Integrin act MD 30%, IL2 activator -1 and Nrf2 ARE act 6.3µM*.
